To fix the notation:
B1: CCUUUUU (DNA:RNA)
RNA: GGGAGACCGGAAUUCAGAUUGUCCCCUUUUUUUAAAUCCCGUCGUAGCCACCA
DNA 1: CAATCTGAATTCCGGTCTCCC
DNA 2: TGGTGGCTACGACGGGATT
B2: CGCACUG (DNA:RNA)
RNA: B1 RNA with C26G, U27C, U28A, U29C, U31G
DNA 1: CAATCTGAATTCCGGTCTCCC
DNA 2: TGGTGGCTACGACGGGATT
B3: GUAUUUU (DNA:RNA)
RNA: B1 RNA with C25G, C26U, U27A
DNA 1: CAATCTGAATTCCGGTCTCCC
DNA 2: TGGTGGCTACGACGGGATT
B4: AGGAUUG (DNA:RNA)
RNA: B1 RNA with C25A, C26G, U27G, U28A, U31G
DNA 1: CAATCTGAATTCCGGTCTCCC
DNA 2: TGGTGGCTACGACGGGATT
B5: AGGAGAC (DNA:RNA)
RNA: GGGAGACCGGAAUUCAGAUUGUCCAGGAGACUUAAAUCCCGUCGUAGCCACCA
DNA 1: CAATCTGAATTCCGGTCTCCC
DNA 2: TGGTGGCTACGACGGGATT
B6: AGGAUGU (DNA:RNA)
RNA: B5 RNA with G29U, A30G, C31U
DNA 1: CAATCTGAATTCCGGTCTCCC
DNA 2: TGGTGGCTACGACGGGATT
B7: AGGAAUG (DNA:RNA)
RNA: B5 RNA with G29A, A30U, C31G
DNA 1: CAATCTGAATTCCGGTCTCCC
DNA 2: TGGTGGCTACGACGGGATT
B8: ACCAGGA (DNA:RNA)
RNA: B5 RNA with G26C, G27C, A30G, C31A
DNA 1: CAATCTGAATTCCGGTCTCCC
DNA 2: TGGTGGCTACGACGGGATT
B9: AGGGAUG (DNA:RNA)
RNA: B5 RNA with A28G, G29A, A30U, C31G
DNA 1: CAATCTGAATTCCGGTCTCCC
DNA 2: TGGTGGCTACGACGGGATT
B10: AGGAAUC (DNA:RNA)
RNA: B5 RNA with G29A, A30U
DNA 1: CAATCTGAATTCCGGTCTCCC
DNA 2: TGGTGGCTACGACGGGATT
B11: AGGAGGA (DNA:RNA)
RNA: B5 RNA with A30G, C31A
DNA 1: CAATCTGAATTCCGGTCTCCC
DNA 2: TGGTGGCTACGACGGGATT
B12: AGGGGGA (DNA:RNA)
RNA: B5 RNA with A28G, A30G, C31A
DNA 1: CAATCTGAATTCCGGTCTCCC
DNA 2: TGGTGGCTACGACGGGATT
B13: UACUCAU (DNA:RNA)
RNA: B1 RNA with C25U, C26A, U27C, U29C, U30A
DNA 1: CAATCTGAATTCCGGTCTCCC
DNA 2: TGGTGGCTACGACGGGATT
B14: CUACUCU (DNA:RNA)
RNA: B1 RNA with C26U, U27A, U28C, U30C
DNA 1: CAATCTGAATTCCGGTCTCCC
DNA 2: TGGTGGCTACGACGGGATT
B15: ACAGGAC (DNA:RNA)
RNA: B5 RNA with G26C, G27A, A28G
DNA 1: CAATCTGAATTCCGGTCTCCC
DNA 2: TGGTGGCTACGACGGGATT
B16: GGGAGUU (DNA:RNA)
RNA: B5 RNA with A25G, A30U, C31U
DNA 1: CAATCTGAATTCCGGTCTCCC
DNA 2: TGGTGGCTACGACGGGATT
B17: CUCGGGU (DNA:RNA)
RNA: B1 RNA with C26U, U27C, U28G, U29G, U30G
DNA 1: CAATCTGAATTCCGGTCTCCC
DNA 2: TGGTGGCTACGACGGGATT
B18: AACUACA (DNA:RNA)
RNA: B5 RNA with G26A, G27C, A28U, G29A, A30C, C31A
DNA 1: CAATCTGAATTCCGGTCTCCC
DNA 2: TGGTGGCTACGACGGGATT
B19: GCUCAGC (DNA:RNA)
RNA: B1 RNA with C25G, U28C, U29A, U30G, U31C
DNA 1: CAATCTGAATTCCGGTCTCCC
DNA 2: TGGTGGCTACGACGGGATT
B20: GGGUUGU (DNA:RNA)
RNA: B1 RNA with C25G, C26G, U27G, U30G
DNA 1: CAATCTGAATTCCGGTCTCCC
DNA 2: TGGTGGCTACGACGGGATT
B21: GGGGGGU (DNA:RNA)
RNA: B5 RNA with A25G, A28G, A30G, C31U
DNA 1: CAATCTGAATTCCGGTCTCCC
DNA 2: TGGTGGCTACGACGGGATT
B22: GUCGGGU (DNA:RNA)
RNA: B5 RNA with A25G, G26U, G27C, A28G, A30G, C31U
DNA 1: CAATCTGAATTCCGGTCTCCC
DNA 2: TGGTGGCTACGACGGGATT
B23: GGGUUUG (DNA:RNA)
RNA: B1 RNA with C25G, C26G, U27G, U31G
DNA 1: CAATCTGAATTCCGGTCTCCC
DNA 2: TGGTGGCTACGACGGGATT
B24: GUCCGGG (DNA:RNA)
RNA: B5 RNA with A25G, G26U, G27C, A28C, A30G, C31G
DNA 1: CAATCTGAATTCCGGTCTCCC
DNA 2: TGGTGGCTACGACGGGATT
B25: GGGUUUU (DNA:RNA)
RNA: B1 RNA with C25G, C26G, U27G
DNA 1: CAATCTGAATTCCGGTCTCCC
DNA 2: TGGTGGCTACGACGGGATT
B26: AAGCAAG (DNA:RNA)
RNA: B5 RNA with G26A, A28C, G29A, C31G
DNA 1: CAATCTGAATTCCGGTCTCCC
DNA 2: TGGTGGCTACGACGGGATT
B27: UGCCAGG (DNA:RNA)
RNA: B5 RNA with A25U, G27C, A28C, G29A, A30G, C31G
DNA 1: CAATCTGAATTCCGGTCTCCC
DNA 2: TGGTGGCTACGACGGGATT
B28: UCCCAGC (DNA:RNA)
RNA: B5 RNA with A25U, G26C, G27C, A28C, G29A, A30G
DNA 1: CAATCTGAATTCCGGTCTCCC
DNA 2: TGGTGGCTACGACGGGATT
B29: AAUUCGA (DNA:RNA)
RNA: B1 RNA with C25A, C26A, U29C, U30G, U31A
DNA 1: CAATCTGAATTCCGGTCTCCC
DNA 2: TGGTGGCTACGACGGGATT
B30: GGUACUG (DNA:RNA)
RNA: B5 RNA with A25G, G27U, G29C, A30U, C31G
DNA 1: CAATCTGAATTCCGGTCTCCC
DNA 2: TGGTGGCTACGACGGGATT
B31: GCGCAUC (DNA:RNA)
RNA: B5 RNA with A25G, G26C, A28C, G29A, A30U
DNA 1: CAATCTGAATTCCGGTCTCCC
DNA 2: TGGTGGCTACGACGGGATT
B32: GCAUCUC (DNA:RNA)
RNA: B1 RNA with C25G, U27A, U29C, U31C
DNA 1: CAATCTGAATTCCGGTCTCCC
DNA 2: TGGTGGCTACGACGGGATT
B33: CGCAUCU (DNA:RNA)
RNA: B1 RNA with C26G, U27C, U28A, U30C
DNA 1: CAATCTGAATTCCGGTCTCCC
DNA 2: TGGTGGCTACGACGGGATT
B34: CCGCAUC (DNA:RNA)
RNA: B1 RNA with U27G, U28C, U29A, U31C
DNA 1: CAATCTGAATTCCGGTCTCCC
DNA 2: TGGTGGCTACGACGGGATT
B35: GCAUAUC (DNA:RNA)
RNA: B1 RNA with C25G, U27A, U29A, U31C
DNA 1: CAATCTGAATTCCGGTCTCCC
DNA 2: TGGTGGCTACGACGGGATT
B36: GCAUCUU (DNA:RNA)
RNA: B1 RNA with C25G, U27A, U29C
DNA 1: CAATCTGAATTCCGGTCTCCC
DNA 2: TGGTGGCTACGACGGGATT

Positions count from the first letter of the chain named. The full ranking holds about 16,000 sequences; the median of “ka relative to ugcaugu” is about 0.096, and the highest 2% start at about 0.35. The full list was thinned out, with the highest values kept by preference.

The experiment addresses T1, RBFOX1 RRM RbFoxmut (Fox-RRM*) (Homo sapiens, UniProt Q9NWB1 109-208, R118D;E147R;N151S;E152T).
T1 sequence: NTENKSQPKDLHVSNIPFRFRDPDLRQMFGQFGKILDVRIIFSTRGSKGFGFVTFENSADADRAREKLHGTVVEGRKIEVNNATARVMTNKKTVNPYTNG
Nature of the experiment: EMSA; HiTS-Eq, 1 nM pool, 10 min; buffer printed only for the single-RNA assays: 10 mM Tris pH 7.5, 150 mM NaCl, 3.4 mM EDTA, 0.001% NP-40, 30 C. To be noted: tags: His6 N-terminal (pET28a); label: 5' 32P. A digest of the protocol: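 Purified RbFox RRM (wild type or mutant) was equilibrated for 10 min in 50 µL with 1 nM of a 5′-radiolabelled pool of RNA with 7 randomized nucleotides, its flanks annealed to DNA oligonucleotides, across increasing protein concentrations. Free RNA was separated by 8% native PAGE, excised, reverse-transcribed, PCR-barcoded and sequenced on an Illumina HiSeq 2500. Relative association constants came from read-count changes of each variant against the control reaction, normalised to the cognate motif.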
As for B1, the binding signal was 0.0758 KA relative to UGCAUGU.

B2: the binding signal is 0.125 KA relative to UGCAUGU.

As to B3, the binding signal is 0.118 KA relative to UGCAUGU.

For the molecule B4, the binding signal was 0.583 KA relative to UGCAUGU.

Regarding B5, the binding signal was 0.0904 KA relative to UGCAUGU.

For the molecule B6, the binding signal was 0.339 KA relative to UGCAUGU.

With B7, the binding signal is 1.4 KA relative to UGCAUGU.

Take B8: the binding signal is 0.0755 KA relative to UGCAUGU.

Turning to B9, the binding signal is 0.476 KA relative to UGCAUGU.

Turning to B10, the binding signal is 0.261 KA relative to UGCAUGU.

In the case of B11, the binding signal is 0.084 KA relative to UGCAUGU.

On to B12, for which the binding signal is 0.149 KA relative to UGCAUGU.

In the case of B13, the binding signal is 0.0982 KA relative to UGCAUGU.

B14: the binding signal was 0.0641 KA relative to UGCAUGU.

Regarding B15, the binding signal was 0.0906 KA relative to UGCAUGU.

Take B16: the binding signal was 0.09 KA relative to UGCAUGU.

Regarding B17, the binding signal is 0.0903 KA relative to UGCAUGU.

For the molecule B18, the binding signal was 0.121 KA relative to UGCAUGU.

For B19, the binding signal was 0.0895 KA relative to UGCAUGU.

As to B20, the binding signal was 0.448 KA relative to UGCAUGU.

As for B21, the binding signal was 0.0952 KA relative to UGCAUGU.

For the molecule B22, the binding signal is 0.132 KA relative to UGCAUGU.

As for B23, the binding signal was 0.741 KA relative to UGCAUGU.

For B24, the binding signal is 0.0861 KA relative to UGCAUGU.

Turning to B25, the binding signal was 0.0749 KA relative to UGCAUGU.

Regarding B26, the binding signal is 0.103 KA relative to UGCAUGU.

Regarding B27, the binding signal is 0.0858 KA relative to UGCAUGU.

Take B28: the binding signal was 0.1 KA relative to UGCAUGU.

Take B29: the binding signal was 0.0737 KA relative to UGCAUGU.

Regarding B30, the binding signal was 0.112 KA relative to UGCAUGU.

Turning to B31, the binding signal was 0.49 KA relative to UGCAUGU.

For the molecule B32, the binding signal is 0.135 KA relative to UGCAUGU.

Regarding B33, the binding signal was 0.395 KA relative to UGCAUGU.

Regarding B34, the binding signal is 0.258 KA relative to UGCAUGU.

In the case of B35, the binding signal was 0.073 KA relative to UGCAUGU.

Take B36: the binding signal was 0.33 KA relative to UGCAUGU.

Values taken from publication PMC9911399, “Two distinct binding modes provide the RNA-binding protein RbFox with extraordinary sequence specificity”.
